Measurements from PubChem BioAssay (NCI).
The panel holds about 83,000 compounds, 20% with a hit somewhere; the sample as a whole holds those more often.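 Percent growth is the endpoint: 0 to 100 indicates growth inhibition (40 means 60% inhibition), 0 means no net growth, and negative values indicate cell death.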 A number with no mark means an inactive call. Active and inactive are the calls of the source. Rule for the calls: active = growth percent below 10; inactive = the rest.

system: MDA-MB-468 breast; assay: NCI-60 one-dose screen, 48 h (100 = growth as untreated, 0 = no growth, -100 = all killed); details: 10 µM unless noted

**Q.** `COc1ccc(OC)c(/C=C/C(=O)N/N=C/c2ccc(Cl)cc2)c1` was tested. Which growth did it give?
**A.** The growth was -4.03% (active).

**Q.** `N/C(=N\c1nc2c(Cl)cccc2s1)C(Cl)(Cl)Cl` was tested. Which growth did it give?
**A.** The growth was 22.6%.

**Q.** With `COc1ccc(-c2nnc(-c3c(-c4ccccc4)nc4ncccn34)o2)cc1OC` as the molecule, how does the growth read?
**A.** Its growth is 99.1%.

**Q.** How did the growth turn out when `O=C(NCCCl)Nc1ncccc1OCc1ccccc1` was run?
**A.** The growth was 104%.

**Q.** How did the growth turn out when `C=C1C(=O)O[C@H]2[C@H]1CC/C(CNC(=O)CCc1ccc(OC)cc1)=C\CC[C@@]1(C)O[C@@H]21` was run?
**A.** Its growth is 32.1%.

**Q.** With `CCN1C(=O)C(C)C=C(C)C=C1C` (stereo not given) as the molecule, how does the growth read?
**A.** Its growth is 110%.

**Q.** `Cn1cnc([N+](=O)[O-])c1Sc1nnc(-c2ccccc2)c(-c2ccccc2)n1` was tested. Which growth did it give?
**A.** The growth was 64.8%.

**Q.** `CCNCCNc1cc(-c2cccc(C(F)(F)F)c2)c(C#N)c2nc3ccccc3n12` was tested. Which growth did it give?
**A.** Its growth is -84.3% (active).

**Q.** With `CN(Cc1cnc2nc(N)nc(N)c2n1)c1ccc(C(=O)NC(CCC(=O)O)C(=O)O)cc1Br` (stereo not given) as the molecule, how does the growth read?
**A.** The growth was 42.4%.

**Q.** For `NCCCNc1nc2ccccc2c2c(=O)c3cc(Cl)ccc3sc12`, which growth is on record?
**A.** The growth was -19.1% (active).

**Q.** Which growth does the source give for `NC(=O)c1ccc(-c2cccc3c(=O)nc(N4CCOCC4)oc23)cc1` here?
**A.** Its growth is 105%.

**Q.** For `COc1cc(/C=N/n2c(CN3CCOCC3)nc3ccccc3c2=O)cc(OC)c1OC`, which growth is on record?
**A.** Its growth is 109%.

**Q.** How did the growth turn out when `COc1cc(C2CC(c3cccc(Br)c3)=NN2C(C)=O)cc(OC)c1OC` (stereo not given) was run?
**A.** The growth was 24.1%.

**Q.** How did the growth turn out when `CCN(CC)CCCNc1cc(OC)cc2nc3cc(Cl)ccc3nc12` was run?
**A.** The growth was 11%.

**Q.** `COc1ccc(Nc2nc(N)nc3c(=O)[nH]ccc23)cc1` was tested. Which growth did it give?
**A.** The growth was 118%.

**Q.** How did the growth turn out when `COc1ccc2c(CCCCC(c3ccccc3)c3ccccc3)c3[n+](cc2c1OC)CCc1cc2c(cc1-3)OCO2` was run?
**A.** Its growth is -75.3% (active).

**Q.** Which growth does the source give for `COc1cc(C(=O)c2c(-c3ccccc3)oc3c(OC)cccc23)cc(OC)c1O` here?
**A.** Its growth is 4.03% (active).

**Q.** How did the growth turn out when `CCOC(=O)c1sc2nc(-c3cccc(OC)c3)nc(N3CCOCC3)c2c1C` was run?
**A.** The growth was 81.2%.

**Q.** How did the growth turn out when `COc1ccc(O)c(-c2cc(-c3ccccc3)c(C#N)c(=O)[nH]2)c1` was run?
**A.** Its growth is 92.8%.

**Q.** Which growth does the source give for `COc1cc(CNC(=O)/C=C/C=C/c2ccc3c(c2)OCO3)ccc1OCc1cn(-c2ccc(C)c(C)c2)nn1` here?
**A.** The growth was 65.2%.

**Q.** `C[C@@H](Nc1cc(F)cc(F)c1)c1cc(C(=O)N(C)C)cc2c(=O)cc(N3CCOCC3)oc12` was tested. Which growth did it give?
**A.** Its growth is 12.6%.

**Q.** `O=C(Nc1cc(-c2ccccc2)[nH]n1)c1ccc(Cl)cc1` was tested. Which growth did it give?
**A.** The growth was 73%.

**Q.** With `Cc1ccccc1Nc1nc(SC(C)C)nc(-c2ccccc2)c1C#N` as the molecule, how does the growth read?
**A.** Its growth is 74.8%.

**Q.** For `COc1ccc2nc(NC(=O)c3cccnc3Nc3cc(OC)c(OC)c(OC)c3)sc2c1`, which growth is on record?
**A.** Its growth is 60.3%.

**Q.** How did the growth turn out when `COc1cc(C2C(C#N)=C(N)OC3=C2C(=O)c2ccccc2C3=O)cc(OC)c1O` (stereo not given) was run?
**A.** Its growth is 106%.

**Q.** With `Cc1cc(N2CCN(CCNc3ccnc4cc(Cl)ccc34)CC2)nc(N2CCOCC2)n1` as the molecule, how does the growth read?
**A.** Its growth is 24.3%.

**Q.** For `Cc1[nH]c(C(=O)Nc2ccccc2OCc2cccc(C(=O)NCCN)c2)c(Cl)c1Cl`, which growth is on record?
**A.** Its growth is 10.7%.

**Q.** Which growth does the source give for `COc1ccc(C(=O)c2ccccc2CN2C(=O)c3ccccc3C2=O)cc1` here?
**A.** Its growth is 115%.

**Q.** `CCCCCCCCN(CCCCCCCC)CC(O)c1ccc(Cl)c(C)c1Cl` (stereo not given) was tested. Which growth did it give?
**A.** Its growth is 105%.

**Q.** How did the growth turn out when `O=Nc1ccc(NC(=O)Nc2ccc([N+](=O)[O-])cc2)cc1` was run?
**A.** Its growth is 96%.

**Q.** How did the growth turn out when `N#Cc1cccc(-c2nc3ccccn3c2NCCN2CCOCC2)c1` was run?
**A.** Its growth is 111%.

**Q.** With `O=C(CC1Sc2ccccc2NC1=O)NNc1ccc(F)cc1` (stereo not given) as the molecule, how does the growth read?
**A.** Its growth is 92.7%.

**Q.** Which growth does the source give for `CC/C(=C(\CC)c1ccc(OCCN(CC)CC)cc1)c1ccc(OCCN(CC)CC)cc1` here?
**A.** The growth was 0.372% (active).

**Q.** How did the growth turn out when `COc1ccc(/C=C2\SC(=Nc3cc(C)[nH]n3)NC2=O)cc1` was run?
**A.** The growth was 82.6%.

**Q.** Which growth does the source give for `C=C1C(=O)O[C@H]2[C@H]1CC/C(CNC(=O)C(C)c1ccc(CC(C)C)cc1)=C\CC[C@@]1(C)O[C@@H]21` (stereo not given in full) here?
**A.** The growth was -23.5% (active).

**Q.** `Nc1ccc(-c2ccncc2)cc1NC(=O)N1CCCC1` was tested. Which growth did it give?
**A.** Its growth is 94.2%.

**Q.** `O=C(Nc1nc2ccc(O)cc2s1)c1cccc(C(F)(F)F)c1` was tested. Which growth did it give?
**A.** Its growth is 84.6%.

**Q.** How did the growth turn out when `CC(=O)Nc1ccc2nc3ccc(NC(C)=O)cc3[n+](-c3ccccc3)c2c1` was run?
**A.** Its growth is 104%.

**Q.** `COc1cc(Nc2ncnc(Nc3ccc4c(n3)NC(=O)C(C)(C)O4)n2)cc(OC)c1OC` was tested. Which growth did it give?
**A.** Its growth is -24.5% (active).

**Q.** `CCN(CC)CCCC(C)Nc1ccnc2c(OC)cccc12` (stereo not given) was tested. Which growth did it give?
**A.** The growth was 117%.
